From PubChem
HCV inh = HCV inhibition | actives 3.4% (n = 340,000) | Huh7.5.1 HCVcc-Cre infection, luciferase reporter, 44 h | Potency, µM (doses to about 41.8 µM), without a hit: top-dose activity change, negative = inhibition, hits mostly inhibitors; note: potency is the fitted concentration of half-maximal effect; % is set by controls: 0 for no effect and ±100 for the full control effect
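Antiviral activity was scored by luciferase reporter output from cells infected with HCVcc-Cre (~0.5 moi) in presence of compound, 44 h infection period, cells seeded 1,000/well 4 h prior.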
Pf growth 96h = inhibits malaria parasite growth, 96 h | P. falciparum luciferase reporter growth, 96 h | Potency, µM (doses to about 28.7 µM), inactives show at the highest dose activity change, negative = inhibition, actives largely listed as inhibitors | actives 6.9% (n = 320,000) | AID 504834; note: potency is the fitted concentration of half-maximal effect; % is set by controls: 0 for no effect and ±100 for the full control effect
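Erythrocytes infected with luciferase-expressing P. falciparum were dispensed at 2% hematocrit and 0.05% parasitemia (final), then incubated with compounds 96 hours at 37 C in 5% CO2. Luminescence after detection reagent addition reported growth.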
HCMV antiviral = inhibitors of human cytomegalovirus. HFF cells, HCMV-luciferase reporter, 72 h; active compounds read low. activity change, negative = inhibition, % at 57.5 µM. actives 4.5% (n = 410,000); in the data active = activity change below about -60%; inconclusive = no clear call, values can overlap the other calls; inactive = above about -39%; note: % is set by controls: 0 for no effect and ±100 for the full control effect
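Two-dose cell screen: HFF monolayers treated with compounds and infected with luciferase-expressing HCMV at 1 PFU/cell, 72 h at 37C, then lysed for luciferase measurement.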
SARS PLP yeast = blocks SARS-CoV papain-like protease in a yeast assay; S. cerevisiae expressing SARS-CoV PLpro, growth rescue; Potency, µM (titrated, usually from 32.9 µM), inactives show at the highest dose activity, positive = growth rescue, most hits filed as activators; actives 0.19% (n = 330,000); AID 485353; calls by dose curve; note: potency is the fitted concentration of half-maximal effect; 0% is about no effect; nearly all actives have a fitted effect of over 55% in size
Sm TGR inh = S. mansoni TGR enzyme inhibition; Q962Y6; AID 485364; Potency, µM (doses to about 114 µM), for the others: top-dose activity change, negative = inhibition, actives largely listed as inhibitors; actives 3% (n = 360,000); purified TGR, DTNB reduction, TNB absorbance 405 nm; note: potency is the fitted concentration of half-maximal effect; % is set by controls: 0 for no effect and ±100 for the full control effect; nearly all actives have a fitted effect of over 60% in size
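First, TGR (20 nM dispensed) and NADPH were mixed with compound. Second, a 15 min room-temperature incubation followed. Third, further NADPH and then DTNB were added to start the reaction. Finally, TNB absorbance was monitored kinetically.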
Pf growth 48h = inhibits P. falciparum growth in the first generation, 48 h; AID 504832; Potency, µM (series often up to 28.7 µM), for the others: at the top dose activity change, negative = inhibition, actives largely listed as inhibitors; P. falciparum luciferase growth in erythrocytes, 48 h; actives 5.9% (n = 310,000); note: potency is the fitted concentration of half-maximal effect; % is set by controls: 0 for no effect and ±100 for the full control effect
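Firefly luciferase activity from engineered P. falciparum reports growth; inhibitors lower the luminescent signal. Cultures contained 2% hematocrit erythrocytes at 0.1% final parasitemia.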
An asterisk follows results filed as active. Hits are enriched below; roughly 15% of the tested compounds scored in any of these assays. Unless noted, calls come from the whole dose curve; as a rule, active = well fitted curve in the direction sought with a large enough effect; inconclusive = small, poorly fitted or top-dose-only effect, or another doubt; inactive = no such curve, though single readings can be large; an effect the other way counts as inactive or inconclusive.

`COc1ccc(S(=O)(=O)N2CCC(C(=O)NC3CC3)CC2)cc1` gave HCV inh 8%, Pf growth 96h 15%, HCMV antiviral -12, SARS PLP yeast 3%, Sm TGR inh -1% and Pf growth 48h 9.3µM*.
Screening Cc1ccc(C(Nc2ccccn2)c2ccc3cccnc3c2O)cc1 (stereo unspecified) returned HCMV antiviral -64* and Sm TGR inh 1µM*.
For CCOC1=C2[C@@H](CN(S(=O)(=O)c3ccc(C)cc3)[C@H]2c2cccc3ccccc23)[C@H]2C(=O)N(C3CCCCC3)C(=O)[C@H]2C1 the results were HCMV antiviral -13.
CC(=O)Nc1ccc(S(=O)(=O)NC2(C(F)(F)F)NC(=O)N(CCc3ccc(F)cc3)C2=O)cc1 (stereo unspecified) was read as HCMV antiviral 21 and Sm TGR inh -30%.
Cc1ccccc1NC(=O)/C=C1\SC(=O)NC1=O was read as HCV inh 3%, Pf growth 96h 10%, HCMV antiviral -20, SARS PLP yeast -4%, Sm TGR inh -1% and Pf growth 48h -1%.
`COc1ccccc1N1CCN(Cc2cc3c(cc2O)OCO3)CC1` gave HCV inh 3%, Pf growth 96h -15%, HCMV antiviral -15, SARS PLP yeast 3%, Sm TGR inh 1.8µM* and Pf growth 48h 15µM*.
Screening OCC1(Cc2ccccc2)CCCN(C2CCCC2)C1 (stereo unspecified) returned HCV inh -2%, Pf growth 96h 22%, HCMV antiviral -22, SARS PLP yeast 0%, Sm TGR inh 1% and Pf growth 48h inconclusive.
O=C(O)c1ccc(N/N=C/c2ccc(-c3ccc(Br)cc3)o2)cc1 was read as HCV inh 8%, Pf growth 96h 15%, HCMV antiviral 15, SARS PLP yeast -1%, Sm TGR inh -2% and Pf growth 48h 33%.
`COc1ccccc1NS(=O)(=O)c1cc(Cl)ccc1OC` gave HCV inh 5%, HCMV antiviral 49, SARS PLP yeast -5%, Sm TGR inh 0% and Pf growth 48h -17%.
O=C(CN1C(=O)c2cccnc2Oc2ccc(Cl)cc21)Nc1cccc(C(F)(F)F)c1 was read as HCMV antiviral 0 and Sm TGR inh 1%.
For CC(C)(CC(=O)O)CC(=O)Nc1cc(C(F)(F)F)cc(C(F)(F)F)c1 the results were HCV inh 7%, Pf growth 96h -4%, HCMV antiviral 6, SARS PLP yeast 0%, Sm TGR inh -1% and Pf growth 48h 4%.
Cc1onc(-c2ccccc2Cl)c1C(=O)Nc1ccc(-c2nnc3n2CCCCC3)cc1 was read as HCV inh -26%, HCMV antiviral -27, SARS PLP yeast 1%, Sm TGR inh 0% and Pf growth 48h 9.3µM*.
For Cc1cc(S(=O)(=O)Nc2ccc(C(=O)NCC(c3ccccc3)N(C)C)cc2)ccc1F (stereo unspecified) the results were HCV inh -8%, Pf growth 96h 10µM*, HCMV antiviral inconclusive, SARS PLP yeast -1%, Sm TGR inh -25% and Pf growth 48h -15%.
For Cn1nc(-c2ccc(OCC(=O)Nc3cccc(C(F)(F)F)c3)cc2)c2ccccc2c1=O the results were HCMV antiviral -22 and Sm TGR inh -2%.
`Cc1ccc(C2=NN(C(=O)CN3CCN(C4CCS(=O)(=O)C4)CC3)C(c3ccco3)C2)cc1` (stereo unspecified) gave HCV inh inconclusive, Pf growth 96h 1%, HCMV antiviral -11, SARS PLP yeast -2%, Sm TGR inh inconclusive and Pf growth 48h -26%.
N#Cc1sc2nccc(Nc3ccccc3)c2c1N was read as HCV inh inconclusive and HCMV antiviral -87*.
